Laboratory results published in PubChem BioAssay (NCATS).
Results filed as inconclusive are left out. A call without a number means that no potency is given here. The source made the active and inactive calls. Calls follow the shape of the dose curve; as a rule, active = well fitted cell-killing curve with a large enough effect; inconclusive = small, poorly fitted or top-dose-only effect; inactive = no such curve, though single readings can be large or run the other way. Numbered stars: 1 amine (or outer) side, 2 acyl side, 3 side chain; on linkers, the order of the positions; unused ones are H or OH. Bridge positions count the residues as written; N and C are the ends. Square brackets hold non-standard residues; d marks the D form. Peptide text beside a SMILES is read from it. I, II: the chains in the order shown. Actinocin(9to1) = Cc1c2oc3c(C)ccc(C(=O)[*:1])c3nc-2c(C(=O)[*:2])c(N)c1=O; NMeV = CN[C@H](C(=O)O)C(C)C; Sar = CNCC(=O)O

Assay: qHTS of pediatric cancer cell lines to identify multiple opportunities for drug repurposing: Confirmatory screen for U-2 OS cells (AID 1347122); also: nearly all actives have a fitted effect of over 65% in size
Settings: U-2 OS osteosarcoma cell viability; series mostly up to 45.9 µM
From the text: Drug repurposing or repositioning has been offered as a strategy for drug development in oncology programs. This approach has special potential for childhood cancers and other rare or orphan diseases, where the expected return on new drug development has been a disincentive to pharmaceuticals.
In this project we exploit the poly-pharmacology of drugs to discover new indications via phenotypic screening of a panel of 19 well-characterized cell lines derived from solid tumors seen in children and adolescents. The goal is to identify approved drugs with previously unrecognized anticancer properties that has the potential to reveal new mechanisms and biological processes involved in carcinogenesis or drug resistance. We employed a titration-based paradigm (quantitative high-throughput screening or qHTS), where all compounds were tested at multiple concentrations for their effect on cell viability. Concentration-response curves (CRCs) were derived directly from the primary screen, and both potency and efficacy values were used to identify compounds with robust bioactivity profiles. We screened the NIH Chemical Genomics Center (NCGC) Pharmaceutical Collection (NPC) and Mechanism Interrogation Plate (MIPE) small molecule collections of approved and investigational compounds against these cell lines; and measured metabolically active cells after 48 hours of compound treatment as a proxy for cell viability.
Assay Submitter: Nathalia J. Martinez, National Center for Advancing Translational Sciences, National Institutes of Health, Rockville, MD, USA; email: natalia.martinez@nih.gov
[1] Shen, M et al. Quantitative high-throughput phenotypic screening of pediatric cancer cell lines identifies multiple opportunities for drug repurposing. Oncotarget 2017 Dec 19;9(4):4758-4772. PMID 29435139.
The cells were obtained from University of North Carolina (UNC), Pediatric Preclinical Testing Program (PPT), and Coriell Institute (CI).
qHTS cell viability assay:
Cells were assayed in growth media at a density of 500-1,000 cells/well. Five microliters of cells were dispensed into 1,536-well, white, solid-bottom, TC-treated plates (Greiner Bio One) using a multidrop dispenser and incubated at 37 degrees C, 5% CO2, under a humidified atmosphere for 5 hours. Twenty-three nanoliters of compounds and controls (neutral control DMSO or positive control bortezomib at final concentration of 2.3 µM) were subsequently transferred by Kalypsys pintool. For primary screens, the MIPE collection was tested at 11-point dilutions (final concentrations range from 0.78 nM to 46 µM) and the NPC collection at 8-point dilutions (final concentrations range from 0.59 nM to 46 µM). Compounds tested in follow-up screens were assayed at 11-point dilutions. Cells were incubated for 48 hours, followed by addition of 3 µL of CellTiter-Glo (Promega). After a 15 min incubation at room temperature, samples were analyzed for luminescence intensity using a ViewLux High-throughput CCD imager equipped with clear filters.
Potency is read from the fitted curve at half-maximal effect.

Row | SMILES | Potency
1 | CCCC(=O)O[C@]1(C(=O)CO)CC[C@H]2[C@@H]3CCC4=CC(=O)CC[C@]4(C)[C@H]3[C@@H](O)C[C@@]21C | inactive
2 | CN(C)C(=S)SC(=S)N(C)C | inactive
3 | CCCCCCC[N+](CC)(CC)CCCCc1ccc(Cl)cc1 | inactive
4 | NC(=O)CC[C@@H]1NC(=O)[C@H](Cc2ccccc2)NC(=O)[C@H](Cc2ccc(O)cc2)NC(=O)CCSSC[C@@H](C(=O)N2CCC[C@H]2C(=O)N[C@@H](CCCN=C(N)N)C(=O)NCC(N)=O)NC(=O)[C@H](CC(N)=O)NC1=O | inactive
5 | CCOc1ccc2nc3cc(N)ccc3c(N)c2c1 | 0.585 µM (active)
6 | CC1(C)O[C@@H]2C[C@H]3[C@@H]4C[C@H](F)C5=CC(=O)CC[C@]5(C)[C@H]4[C@@H](O)C[C@]3(C)[C@]2(C(=O)CO)O1 | inactive
7 | CC(=O)OCC(=O)[C@@]1(O)[C@H](C)C[C@H]2[C@@H]3CCC4=CC(=O)C=C[C@]4(C)[C@@]3(F)[C@@H](O)C[C@@]21C | 20.8 µM (active)
8 | Oc1ccc(O)cc1 | inactive
9 | C[C@@H]1C[C@H]2[C@@H]3C[C@H](F)C4=CC(=O)C(Cl)=C[C@]4(C)[C@@]3(F)[C@@H](O)C[C@]2(C)[C@@]1(O)C(=O)CO | inactive
10 | C[C@H]1C[C@H]2[C@@H]3CCC4=CC(=O)C=C[C@]4(C)[C@@]3(Cl)[C@@H](O)C[C@]2(C)[C@@]1(O)C(=O)CO | inactive
11 | C[C@@H]1CN(CCCn2c3ccccc3c3ccccc32)C[C@H](C)N1 | inactive
12 | CC(=O)[C@H]1CC[C@H]2[C@@H]3C[C@H](C)C4=CC(=O)CC[C@]4(C)[C@H]3[C@@H](O)C[C@]12C | 0.329 µM (active)
13 | Cc1c2oc3c(C)ccc(C(=O)N[C@@H]4C(=O)N[C@H](C(C)C)C(=O)N5CCC[C@H]5C(=O)N(C)CC(=O)N(C)[C@@H](C(C)C)C(=O)O[C@@H]4C)c3nc-2c(C(=O)N[C@@H]2C(=O)N[C@H](C(C)C)C(=O)N3CCC[C@H]3C(=O)N(C)CC(=O)N(C)[C@@H](C(C)C)C(=O)O[C@@H]2C)c(N)c1=O (I: T[dV]P[Sar][NMeV] / II: T[dV]P[Sar][NMeV]; ester I:1-I:C, II:1-II:C; linker I:N-II:N via Actinocin(9to1)) | 0.369 µM (active)
14 | CCC(C(=O)OCCN(CC)CC)c1ccccc1 (configuration not stated) | inactive
15 | CC1(C)O[C@@H]2C[C@H]3[C@@H]4CCC5=CC(=O)CC[C@]5(C)[C@@]4(F)[C@@H](O)C[C@]3(C)[C@]2(C(=O)CCl)O1 | inactive
16 | CC(=O)OCC(=O)[C@@]1(O)CC[C@H]2[C@@H]3CCC4=CC(=O)C=C[C@]4(C)[C@H]3[C@@H](O)C[C@@]21C | inactive

Row | SMILES | Potency
17 | CC(=O)OCC(=O)[C@@]1(OC(C)=O)[C@@H](C)C[C@H]2[C@@H]3C[C@H](F)C4=CC(=O)C=C[C@]4(C)[C@@]3(F)[C@@H](O)C[C@@]21C | inactive
18 | O=C(CCCN1CCC(O)(c2ccc(Br)cc2)CC1)c1ccc(F)cc1 | inactive
19 | NC(CO)(CO)CO | inactive
20 | C[n+]1c2cc(N)ccc2cc2ccc(N)cc21 (tested in a mixture with another compound) | 16.5 µM (active)
21 | CC(C)(C(=O)c1cccnc1)c1cccnc1 | inactive
22 | CC(=O)OCC(=O)[C@@]12N=C(C)O[C@@H]1C[C@H]1[C@@H]3CCC4=CC(=O)C=C[C@]4(C)[C@H]3[C@@H](O)C[C@@]12C | inactive
23 | CN(C)/N=N/c1nc[nH]c1C(N)=O | inactive
24 | C[C@@H]1C[C@H]2[C@@H]3CCC4=CC(=O)C=C[C@]4(C)[C@@]3(F)[C@@H](O)C[C@]2(C)[C@H]1C(=O)CO | inactive
25 | COCc1c(C(C)C)nc(C(C)C)c(/C=C/[C@@H](O)C[C@@H](O)CC(=O)O)c1-c1ccc(F)cc1 | 0.261 µM (active)
26 | C[C@]12CCC(=O)C=C1CC[C@H]1[C@@H]3CC[C@](O)(C(=O)CO)[C@@]3(C)C[C@H](O)[C@@]12F | inactive
27 | CC(=O)Oc1ccc(C(c2ccc(OC(C)=O)cc2)c2ccccn2)cc1 | inactive
28 | COc1c(C)c2c(c(O)c1C/C=C(\C)CCC(=O)O)C(=O)OC2 | 1.85 µM (active)
29 | C[C@]12C=CC(=O)C=C1CC[C@@H]1[C@@H]2[C@@H](O)C[C@@]2(C)[C@H]1CC[C@]2(O)C(=O)CO | inactive
30 | CCCCC(CC)CN=C(N)NC(N)=NCCCCCCN=C(N)NC(N)=NCC(CC)CCCC (configuration not stated) | 4.65 µM (active)
31 | CC(=O)OCC(=O)[C@@]12OC(C)(C)O[C@@H]1C[C@H]1[C@@H]3C[C@H](F)C4=CC(=O)C=C[C@]4(C)[C@@]3(F)[C@@H](O)C[C@@]12C | inactive
32 | C[C@]12C=CC(=O)C=C1[C@@H](F)C[C@@H]1[C@@H]2[C@@H](O)C[C@@]2(C)[C@H]1CC[C@]2(O)C(=O)CO | inactive
